We go through 39 compounds from PubChem BioAssay (EPA / NIEHS).

Active and inactive are the calls of the source. Rule for the calls: active = hit-call score of the fitted dose curve at least 0.9, where 1 is the maximum; inactive = score below 0.9.

Nuclear respiratory factor 1 (Homo sapiens), sequence (Q16656 whole entry, looked up): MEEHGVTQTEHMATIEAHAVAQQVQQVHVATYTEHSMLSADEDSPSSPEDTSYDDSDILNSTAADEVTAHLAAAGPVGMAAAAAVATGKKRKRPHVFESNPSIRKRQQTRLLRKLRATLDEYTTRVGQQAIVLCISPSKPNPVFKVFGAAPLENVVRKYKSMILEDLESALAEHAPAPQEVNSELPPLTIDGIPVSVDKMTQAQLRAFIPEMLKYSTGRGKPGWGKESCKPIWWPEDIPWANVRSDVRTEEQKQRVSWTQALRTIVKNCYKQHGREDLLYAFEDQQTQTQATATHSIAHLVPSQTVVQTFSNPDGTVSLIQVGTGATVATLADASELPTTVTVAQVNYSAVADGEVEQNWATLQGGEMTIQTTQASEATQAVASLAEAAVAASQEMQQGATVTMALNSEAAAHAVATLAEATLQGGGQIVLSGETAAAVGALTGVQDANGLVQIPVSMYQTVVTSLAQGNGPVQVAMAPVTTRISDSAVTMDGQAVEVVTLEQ

The first assay concerns the target Nuclear respiratory factor 1 (Homo sapiens) (UniProt Q16656). Description: ATG_NRF1_CIS: Attagene CIS-FACTORIAL HepG2 Assay for human Nuclear Respiratory Factor 1 (NRF1) Orphan Gene (AID 2282987). To be noted: HepG2 NRF1 cis-element reporter, Attagene multiplex; actives raise or lower the signal. An outline of the steps:
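Measured: fluorescent reporter-specific RT-PCR products from transfected HepG2 cells, separated by capillary electrophoresis. Exposure lasted 24 h. Analysis used bidirectional curve fitting with DMSO as negative control.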
As for `C[C@]12CC[C@H](O)CC1=CC[C@@H]1[C@@H]2CC[C@]2(C)C(=O)CC[C@@H]12`, the compound was called inactive.
As to `CC(=O)OC(c1ccccc1)C(Cl)(Cl)Cl` (configuration not stated), the result was inactive.
Same read-out and setting: as for `C=C(C)C#N`, the entry is “inactive”; as for `ClC1=C(Cl)[C@]2(Cl)[C@H]3[C@H]([C@H]4C=C[C@H]3C4)[C@@]1(Cl)C2(Cl)Cl`, “inactive”.
Consider `COc1cccc(C=O)c1`, for which the compound was called inactive.
With `O=C(O)Cc1ccccc1`, the result was inactive.
Take `CCOP(=S)(OCC)Oc1ccc(S(C)=O)cc1` (configuration not stated): the compound was called inactive.
Take `CCC1(c2ccc(N)cc2)CCC(=O)NC1=O` (configuration not stated): the call was inactive.
For the compound `CCCCCCCCC(=O)NCc1ccc(O)c(OC)c1`, the result was inactive.
As for `CC(C)(c1ccc(OCC2CO2)cc1)c1ccc(OCC2CO2)cc1` (configuration not stated), the outcome was inactive.
The same measure, in the same setting: as for `CN(C)P(=O)(N(C)C)N(C)C`, the entry is “inactive”; as for `COc1ccc(C=O)cc1OC`, “inactive”; as for `CCc1ccccc1N`, “inactive”.
For `ClC1(Cl)C2(Cl)C3(Cl)C4(Cl)C(Cl)(Cl)C5(Cl)C3(Cl)C1(Cl)C5(Cl)C24Cl` (configuration not stated), the compound was classed as inactive.
Turning to `Nc1cccc2ccccc12`, the compound was classed as inactive.
With `O=CC=O`, the result was inactive.
In the case of `CC(=O)C(Cl)C(=O)N(C)C` (configuration not stated), the result was inactive.
With `ClC(Cl)=C(Cl)C(Cl)=C(Cl)Cl`, the outcome was inactive.
For `Cl/C=C\C[N+]12CN3CN(CN(C3)C1)C2`, the result was inactive.
On to `O=C(Cc1ccccc1)c1ccccc1`, for which the compound was called inactive.
Consider `CCCCOCCOC(C)=O`, for which the compound was classed as inactive.
`CCC(=O)C(CC(C)N(C)C)(c1ccccc1)c1ccccc1` (configuration not stated): the compound was classed as inactive.
Turning to `C=CCc1ccc(OC)cc1`, the compound was called inactive.
Still for that read-out and setting: the entry for `Fc1ccc(C2(Cn3cncn3)OC2c2ccccc2Cl)cc1` (configuration not stated) is “inactive”; for `CCOC(=O)CP(=O)(OCC)OCC` it is “inactive”; for `COC(=O)Cc1ccccc1` it is “inactive”.
Consider `Oc1cccc2cccnc12`, for which the compound was classed as inactive.
In the case of `O=S(=O)(c1ccc(Cl)cc1)c1ccc(Cl)cc1`, the compound was classed as inactive.
On to `CC1(C)Cc2cccc(O)c2O1`, for which the call was inactive.
As for `NC(=S)Nc1ccccc1`, the call was inactive.
Turning to `CC1(C)CCC(Cc2ccc(Cl)cc2)C1(O)Cn1cncn1` (configuration not stated), the call was inactive.
As to `ClC1=C(Cl)[C@]2(Cl)[C@@H]3[C@@H](Cl)[C@@H](Cl)C[C@@H]3[C@@]1(Cl)C2(Cl)Cl`, the call was inactive.
The same measure, in the same setting: as for `Nc1ccc(-c2ccc(N)c(Cl)c2)cc1Cl`, the entry is “inactive”; as for `C1CCC(NC2CCCCC2)CC1`, “inactive”.
For `COP(=S)(OC)Oc1ccc(Sc2ccc(OP(=S)(OC)OC)cc2)cc1`, the result was inactive.
Turning to `ClCC(Cl)CCl`, the outcome was inactive.
With `Cc1ccc(N)cc1Cl`, the outcome was inactive.
In the case of `CC(=O)C=C(C)C`, the compound was called inactive.
The same measure, in the same setting: as for `CCOP(OCC)OCC`, the entry is “inactive”.

Test system in another assay: not listed separately
Description: ATG_NFI_CIS: Attagene CIS-FACTORIAL HepG2 Assay for human Nuclear Factor I (NFI) (AID 2282989). The conditions noted are these: HepG2 cis-regulatory reporter, NFI response element transcription; actives raise or lower the signal. The method, boiled down: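 Reporter transcription driven by endogenous transcription factors in HepG2 cells; 24 h treatment. Quantitation by labelled RT-PCR fragments on capillary electrophoresis, gain- or loss-of-signal relative to DMSO.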
For the compound `C[C@]12CC[C@H](O)CC1=CC[C@@H]1[C@@H]2CC[C@]2(C)C(=O)CC[C@@H]12`, the compound was called inactive.
On the same count and under the same terms, the entry for `CC(=O)OC(c1ccccc1)C(Cl)(Cl)Cl` (configuration not stated) is “inactive”; for `C=C(C)C#N` it is “inactive”.
In the case of `ClC1=C(Cl)[C@]2(Cl)[C@H]3[C@H]([C@H]4C=C[C@H]3C4)[C@@]1(Cl)C2(Cl)Cl`, the result was inactive.
Consider `COc1cccc(C=O)c1`, for which the call was inactive.
Take `O=C(O)Cc1ccccc1`: the call was inactive.
Still for that read-out and setting: the entry for `CCOP(=S)(OCC)Oc1ccc(S(C)=O)cc1` (configuration not stated) is “inactive”; for `CCC1(c2ccc(N)cc2)CCC(=O)NC1=O` (configuration not stated) it is “inactive”.
As for `CCCCCCCCC(=O)NCc1ccc(O)c(OC)c1`, the concentration at half-maximal activity (AC50) is 151 µM (active).
For the compound `CC(C)(c1ccc(OCC2CO2)cc1)c1ccc(OCC2CO2)cc1` (configuration not stated), the call was inactive.
Take `CN(C)P(=O)(N(C)C)N(C)C`: the compound was called inactive.
With `COc1ccc(C=O)cc1OC`, the compound was called inactive.
On to `CCc1ccccc1N`, for which the result was inactive.
The same measure, in the same setting: the entry for `ClC1(Cl)C2(Cl)C3(Cl)C4(Cl)C(Cl)(Cl)C5(Cl)C3(Cl)C1(Cl)C5(Cl)C24Cl` (configuration not stated) is “inactive”.
Take `Nc1cccc2ccccc12`: the outcome was inactive.
With `O=CC=O`, the compound was classed as inactive.
The same measure, in the same setting: as for `CC(=O)C(Cl)C(=O)N(C)C` (configuration not stated), the entry is “inactive”.
In the case of `ClC(Cl)=C(Cl)C(Cl)=C(Cl)Cl`, the AC50 was 163 µM (active).
Consider `Cl/C=C\C[N+]12CN3CN(CN(C3)C1)C2`, for which the call was inactive.
For `O=C(Cc1ccccc1)c1ccccc1`, the result was inactive.
As for `CCCCOCCOC(C)=O`, the call was inactive.
Turning to `CCC(=O)C(CC(C)N(C)C)(c1ccccc1)c1ccccc1` (configuration not stated), the compound was called inactive.
With `C=CCc1ccc(OC)cc1`, the compound was classed as inactive.
Consider `Fc1ccc(C2(Cn3cncn3)OC2c2ccccc2Cl)cc1` (configuration not stated), for which the result was inactive.
`CCOC(=O)CP(=O)(OCC)OCC`: the result was inactive.
Regarding `COC(=O)Cc1ccccc1`, the compound was classed as inactive.
Still for that read-out and setting: the entry for `Oc1cccc2cccnc12` is “inactive”; for `O=S(=O)(c1ccc(Cl)cc1)c1ccc(Cl)cc1` it is “inactive”.
In the case of `CC1(C)Cc2cccc(O)c2O1`, the outcome was inactive.
As to `NC(=S)Nc1ccccc1`, the result was inactive.
For the compound `CC1(C)CCC(Cc2ccc(Cl)cc2)C1(O)Cn1cncn1` (configuration not stated), the result was inactive.
For the compound `ClC1=C(Cl)[C@]2(Cl)[C@@H]3[C@@H](Cl)[C@@H](Cl)C[C@@H]3[C@@]1(Cl)C2(Cl)Cl`, the compound was classed as inactive.
Regarding `Nc1ccc(-c2ccc(N)c(Cl)c2)cc1Cl`, the compound was classed as inactive.
With `C1CCC(NC2CCCCC2)CC1`, the result was inactive.
With `COP(=S)(OC)Oc1ccc(Sc2ccc(OP(=S)(OC)OC)cc2)cc1`, the compound was classed as inactive.
Take `ClCC(Cl)CCl`: the compound was called inactive.
With `Cc1ccc(N)cc1Cl`, the compound was called inactive.
Turning to `CC(=O)C=C(C)C`, the outcome was inactive.
Same read-out and setting: as for `CCOP(OCC)OCC`, the entry is “inactive”.

For another assay, the target named is Myc proto-oncogene protein (Homo sapiens) (UniProt P01106). Kind of assay: ATG_Myc_CIS: Attagene CIS-FACTORIAL HepG2 Assay for human Myelocytomatosis (Myc) Proto-Oncogene Transcription Factor (AID 2282990). To be noted: HepG2, Attagene cis-reporter transcription factor activity; actives raise or lower the signal. An outline of the steps: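 After 24 h chemical treatment of HepG2 cells carrying multiplexed cis-regulated reporter constructs, reporter transcripts quantified by RT-PCR and capillary electrophoresis of fluorescent fragments. Gain or loss fitted against DMSO baseline.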
Myc proto-oncogene protein (Homo sapiens), sequence (P01106 whole entry, looked up, the tested form may be a part): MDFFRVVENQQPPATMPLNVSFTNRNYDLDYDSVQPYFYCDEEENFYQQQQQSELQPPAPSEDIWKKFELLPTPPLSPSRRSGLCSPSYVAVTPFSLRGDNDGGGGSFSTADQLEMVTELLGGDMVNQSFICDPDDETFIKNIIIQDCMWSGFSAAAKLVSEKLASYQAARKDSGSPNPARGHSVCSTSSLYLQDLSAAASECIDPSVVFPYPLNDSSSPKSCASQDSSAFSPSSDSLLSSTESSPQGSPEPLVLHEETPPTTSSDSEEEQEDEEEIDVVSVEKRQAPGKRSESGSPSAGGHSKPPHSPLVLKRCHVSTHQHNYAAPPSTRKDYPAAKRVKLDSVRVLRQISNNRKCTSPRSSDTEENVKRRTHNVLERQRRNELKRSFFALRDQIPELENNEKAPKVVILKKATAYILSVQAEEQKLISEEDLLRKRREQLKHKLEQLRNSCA
Take `C[C@]12CC[C@H](O)CC1=CC[C@@H]1[C@@H]2CC[C@]2(C)C(=O)CC[C@@H]12`: the call was inactive.
Regarding `CC(=O)OC(c1ccccc1)C(Cl)(Cl)Cl` (configuration not stated), the compound was classed as inactive.
As to `C=C(C)C#N`, the call was inactive.
Same read-out and setting: the entry for `ClC1=C(Cl)[C@]2(Cl)[C@H]3[C@H]([C@H]4C=C[C@H]3C4)[C@@]1(Cl)C2(Cl)Cl` is “inactive”; for `COc1cccc(C=O)c1` it is “inactive”.
For `O=C(O)Cc1ccccc1`, the result was inactive.
With `CCOP(=S)(OCC)Oc1ccc(S(C)=O)cc1` (configuration not stated), the outcome was inactive.
Still for that read-out and setting: the entry for `CCC1(c2ccc(N)cc2)CCC(=O)NC1=O` (configuration not stated) is “inactive”.
Consider `CCCCCCCCC(=O)NCc1ccc(O)c(OC)c1`, for which the compound was called inactive.
On to `CC(C)(c1ccc(OCC2CO2)cc1)c1ccc(OCC2CO2)cc1` (configuration not stated), for which the compound was classed as inactive.
In the case of `CN(C)P(=O)(N(C)C)N(C)C`, the call was inactive.
Turning to `COc1ccc(C=O)cc1OC`, the compound was classed as inactive.
On to `CCc1ccccc1N`, for which the call was inactive.
Consider `ClC1(Cl)C2(Cl)C3(Cl)C4(Cl)C(Cl)(Cl)C5(Cl)C3(Cl)C1(Cl)C5(Cl)C24Cl` (configuration not stated), for which the outcome was inactive.
For the compound `Nc1cccc2ccccc12`, the compound was called inactive.
Turning to `O=CC=O`, the compound was classed as inactive.
On to `CC(=O)C(Cl)C(=O)N(C)C` (configuration not stated), for which the compound was classed as inactive.
As for `ClC(Cl)=C(Cl)C(Cl)=C(Cl)Cl`, the AC50 was 119 µM (active).
As for `Cl/C=C\C[N+]12CN3CN(CN(C3)C1)C2`, the outcome was inactive.
Same read-out and setting: the entry for `O=C(Cc1ccccc1)c1ccccc1` is “inactive”; for `CCCCOCCOC(C)=O` it is “inactive”.
For the compound `CCC(=O)C(CC(C)N(C)C)(c1ccccc1)c1ccccc1` (configuration not stated), the compound was classed as inactive.
The same measure, in the same setting: the entry for `C=CCc1ccc(OC)cc1` is “inactive”.
On to `Fc1ccc(C2(Cn3cncn3)OC2c2ccccc2Cl)cc1` (configuration not stated), for which the compound was classed as inactive.
As to `CCOC(=O)CP(=O)(OCC)OCC`, the result was inactive.
Regarding `COC(=O)Cc1ccccc1`, the outcome was inactive.
In the case of `Oc1cccc2cccnc12`, the compound was called inactive.
On to `O=S(=O)(c1ccc(Cl)cc1)c1ccc(Cl)cc1`, for which the call was inactive.
Consider `CC1(C)Cc2cccc(O)c2O1`, for which the call was inactive.
Take `NC(=S)Nc1ccccc1`: the call was inactive.
Regarding `CC1(C)CCC(Cc2ccc(Cl)cc2)C1(O)Cn1cncn1` (configuration not stated), the call was inactive.
For `ClC1=C(Cl)[C@]2(Cl)[C@@H]3[C@@H](Cl)[C@@H](Cl)C[C@@H]3[C@@]1(Cl)C2(Cl)Cl`, the call was inactive.
Take `Nc1ccc(-c2ccc(N)c(Cl)c2)cc1Cl`: the call was inactive.
Consider `C1CCC(NC2CCCCC2)CC1`, for which the call was inactive.
With `COP(=S)(OC)Oc1ccc(Sc2ccc(OP(=S)(OC)OC)cc2)cc1`, the compound was classed as inactive.
Consider `ClCC(Cl)CCl`, for which the outcome was inactive.
`Cc1ccc(N)cc1Cl`: the compound was classed as inactive.
`CC(=O)C=C(C)C`: the outcome was inactive.
On the same count and under the same terms, as for `CCOP(OCC)OCC`, the entry is “inactive”.
